Screening results from PubChem BioAssay.
Only some compounds are listed: those with a hit (about 2.9% of all), similar ones and a draw of the others.
Rango dissoc inh = prevents RanGTP from dissociating the Rango-importin beta complex; O95149+P62826; Biochemical FRET Rango-importin beta, RanGTP-induced dissociation; Potency, µM (top dose mostly 46.1 µM), without a hit: top-dose activity change, negative = inhibition; 340,000 tested, 0.071% active; note: potency is the fitted concentration of half-maximal effect; % of control where 0% means no effect; nearly all actives have a fitted effect of over 45% in size
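FRET read at 45 min, room temperature: inhibitors block the CFP/YFP signal rise when RanGTP (0.6 uM Ran, 2 mM GTP, 0.2 uM RCC1) frees Rango (0.1 uM) from importin beta (0.25 uM). Pre-read after 5 min compound exposure flags interference.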
MmCpn inh = blocks the Methanococcus maripaludis chaperonin Mm-Cpn; purified Mm-Cpn ATPase, ADP Transcreener TR-FRET; Potency, µM (highest dose often 76.9 µM), for the others: at the highest dose activity, negative = inhibition, actives largely listed as inhibitors; 330,000 tested, 0.031% active; AID 504842; active = well fitted inhibition curve with a large enough effect; inconclusive = small, poorly fitted or top-dose-only effect; note: potency is the fitted concentration of half-maximal effect; % is set by controls: 0 for no effect and ±100 for the full control effect; nearly all actives have a fitted effect of over 80% in size
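ATPase turnover read by TR-FRET ADP competition (Eu cryptate antibody/ADP-d2, 665/590 nm): 10uM ATP final, 25nM Mm-CPN final, 30 min 37degC after 10-min compound preincubation, pH 7.4 Tris/KCl/MgCl2/DTT buffer.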
DRD3 antagonist = D3 dopamine receptor (human) antagonism. D3R cells, DiscoveRx beta-arrestin luminescence, antagonist mode; active compounds read low. 360,000 tested, 2.5% active. P35462. max response, negative = inhibition, %; in the data active = max response below about -50%; inconclusive = no clear call, values can overlap the other calls; note: % is set by controls: 0 for no effect and ±100 for the full control effect
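Cells expressing the human receptor were seeded at 1500 cells/well, incubated overnight at 37 degrees C in 5% CO2, then exposed to library compounds with dopamine controls for 90 minutes at 37 degrees C before luminescent detection.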
Rango complex inh = inhibitors of Rango-importin beta complex formation. Q14974. Rango CFP/YFP FRET sensor + importin beta, 45 min. AID 540263. Potency, µM (titrated, usually from 92.2 µM), without a hit: top-dose inhibition of complex formation. 340,000 tested, 0.031% active;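 note: potency is the fitted concentration of half-maximal effect; 0% = DMSO wells and 100% = buffer wells lacking importin beta; nearly all actives have a fitted effect of over 15% in size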
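FRET biosensor (snurportin 1 IBB flanked by EYFP and cerulean), 50 nM, with compound 5 min, then 0.125 microM importin beta in PBS, 1 mM DTT, 0.02% Tween-20, 0.1% BSA. CFP/YFP ratio read after 45 min at room temperature; pre-read flags interference.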
DRD3 agonist = D3 dopamine receptor (human) agonism; P35462; D3R DiscoveRx beta-arrestin cells, luminescence, 90 min; max activation, %; 410,000 tested, 0.58% active; in the data active = max activation above about 30%; note: 0% is about no effect
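Cells at 1500/well, incubated overnight, then treated with pinned compounds (dopamine as control) for 90 min at 37 degrees C. DiscoveRx reagent added for 30 - 60 minutes at room temperature; luminescence read.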
PTAP TSG101 blk = blocks PTAP/TSG101 interaction to inhibit HIV-1 budding | Q99816 | Potency, µM (series often up to 115 µM), for the others: at the top dose activity change, negative = inhibition, actives largely listed as inhibitors | 340,000 tested, under 10 active | AID 493005 | Fluorescence polarization, FITC-PTAP peptide / Tsg101 binding; active = well fitted inhibition curve with a large enough effect in the main read-out, with a control signal flat, not every such curve was filed as active; inconclusive = small, poorly fitted or top-dose-only effect, or effect the other way, or a change in a side signal; inactive = no such curve, though single readings can be large or run the other way; note: potency is the fitted concentration of half-maximal effect; % of control where 0% means no effect
Target sequence (Q99816 whole entry, looked up): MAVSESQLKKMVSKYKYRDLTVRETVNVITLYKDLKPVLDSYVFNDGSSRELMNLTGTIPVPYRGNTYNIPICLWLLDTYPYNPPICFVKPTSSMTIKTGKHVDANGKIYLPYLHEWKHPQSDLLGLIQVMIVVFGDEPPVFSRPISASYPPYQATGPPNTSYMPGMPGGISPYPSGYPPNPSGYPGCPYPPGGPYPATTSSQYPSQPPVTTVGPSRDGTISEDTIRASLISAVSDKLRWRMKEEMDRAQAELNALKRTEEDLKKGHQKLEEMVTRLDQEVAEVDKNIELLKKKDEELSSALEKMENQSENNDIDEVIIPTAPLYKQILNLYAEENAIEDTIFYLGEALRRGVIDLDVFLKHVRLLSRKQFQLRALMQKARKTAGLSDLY
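Fluorescence anisotropy tracks displacement of a FITC-tagged PTAP peptide (50 nM) from the Tsg101 binding domain (10 uM), following a 20 min room-temperature incubation at pH 7.5.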
The depositor's hits bear a star; u = inconclusive; x = no result shown. Unless noted, calls come from the whole dose curve.

SMILES	Rango dissoc inh	MmCpn inh	DRD3 antagonist	Rango complex inh	DRD3 agonist	PTAP TSG101 blk
C[C@H](CO)N1C[C@H](C)[C@@H](CN(C)Cc2ccc3c(c2)OCCN3C)OCc2cnnn2CCCC1=O	x	x	-88*	x	-5	x
Cc1cccc(C)c1C(O)c1ncc(-c2cccc(C(F)(F)F)c2)[nH]1 (stereo unspecified)	x	x	-61*	x	-3	x
COc1ccc(C(=O)NCCN2CCCC2)cc1	-1%	-1%	-54*	0%	-11	0%
CN1C(=O)/C(=C/c2ccc(O)c([N+](=O)[O-])c2)NC1=S	0%	-10%	-74*	u	-15	-5%
CCN1CCCC1CNC(=O)c1c(O)c2c([nH]c1=O)CCCC2 (stereo unspecified)	11%	-7%	-11	4%	-3	0%
CC(C)NC[C@H](O)c1ccc(O)c(O)c1	u	1%	2	-3%	14	0%
CCC1CCCCN1CCCNC(=O)c1cn(CC(C)C)c(=O)c2cc(OC)c(OC)cc12 (stereo unspecified)	-4%	-3%	-68*	0%	-2	0%
CCC[C@@H](CN1CCC[C@H]1CN1C(N)=NC[C@@H]1Cc1ccccc1)N1C[C@@H](Cc2ccccc2)N(CCc2ccc(Cl)c(Cl)c2)C1=N	30%	1%	-87*	-2%	-46	-1%
CC(C)Cn1c(N)c(C(=O)COC(=O)c2cc(C(F)(F)F)nc3ccccc23)c(=O)n(C)c1=O	-22%	0%	95	u	34*	1%
Cn1cnnc1SCC(=O)c1ccc(O)c(O)c1	-3%	-2%	35	u	39*	-1%
O=C1C2CCCCN2C(=O)N1CCCCN1CCN(c2ccccc2Oc2ccccc2)CC1 (stereo unspecified)	-6%	-2%	-104*	-2%	-22	-2%
CCOc1ccccc1NC(=O)NCCN1CCCCC1	6%	1%	u	-4%	-10	-2%
CC(=O)c1ccc(C(=O)N(Cc2cccnc2)c2nc3c(Cl)cccc3s2)cc1	x	x	x	x	3	x
COC(=O)c1ccc(OC(=O)CCN2c3ccccc3Sc3ccccc32)cc1	1%	-20%	1	5%	3	1%
Cn1cc(CC(=O)NC2CCCCC2)c2ccccc21	u	0%	3	-14%	2	-9%
CN(C)CCOc1ccccc1Cc1ccccc1 (tested in a mixture with another compound)	x	x	x	x	-19	x
Cc1[nH][nH]c(=O)c1C(c1ccc(O)c([N+](=O)[O-])c1)c1c(C)[nH][nH]c1=O	15%	-3%	-5	-1%	-4	-2%
Cc1cccc(N2CCN(CC(O)COc3ccccc3)CC2)c1 (stereo unspecified)	-8%	x	-71*	-3%	-10	3%
O=C(O)c1cc2cccc(S(=O)(=O)N3CCCCC3)c2cc1O	-24%	-10%	9	u	30*	-5%
COc1ccc(OC)c(CN2CCN(CCc3ccccc3)C(CCO)C2)c1 (stereo unspecified)	-13%	-1%	-56*	-1%	-15	-5%
O=C(CCCN1CCC(C(=O)c2ccc(F)cc2)CC1)c1ccc(F)cc1	0%	-1%	-101*	-4%	-23	-2%
COC(=O)c1ccc(Oc2nc(C)cc(Oc3ccccc3)n2)cc1	-5%	0%	1	0%	-4	3%
Cc1ccc(S(=O)(=O)C(CNS(=O)(=O)c2ccc(F)c(C(F)(F)F)c2)c2ccco2)cc1 (stereo unspecified)	x	x	x	x	-5	x
Cc1ccc(NC(=O)CN2CCC(C(=O)c3ccc(F)cc3)CC2)cc1	16%	1%	-69*	-1%	-10	0%
OCC1(CCc2ccccc2)CCCN(C/C=C/c2ccccc2)C1 (stereo unspecified)	20%	1%	-68*	-3%	-23	-4%
SMILES	Rango dissoc inh	MmCpn inh	DRD3 antagonist	Rango complex inh	DRD3 agonist	PTAP TSG101 blk
O=C1C2CCCCN2C(=O)N1CCCCN1CCN(c2ccc([N+](=O)[O-])cc2)CC1 (stereo unspecified)	-1%	-2%	-18	-2%	-11	-3%
OCCC1CN(Cc2cccc(F)c2F)CCN1CCc1ccccc1 (stereo unspecified)	0%	-2%	-19	0%	-13	-3%
CC(=O)c1ccc(NC(=O)CN2C(=O)c3cccnc3Sc3ccccc32)cc1	x	x	x	x	1	x
Cn1cc(CN2CCC(n3nccc3NC(=O)CCCc3ccccc3)CC2)cn1	-9%	1%	-4	-2%	0	-1%
CCCCN(C(=O)c1ccc(NC(=O)C(C)C)cc1)c1ccccc1	7%	-5%	7	-1%	9	-4%
Cc1ccc(O)c(N)c1	-18%	-9%	-105*	-1%	-63	-1%
COc1cccc(N=Nc2ccc3cccnc3c2O)c1	0%	u	-139*	4%	-21	-5%
O=C1N[C@H](Cc2ccccc2)COC(=O)[C@@H](Cc2ccc(F)cc2)C/C=C\C[C@H]1CC(=O)N(CCO)Cc1ccccc1	-10%	0%	20	1%	-14	-7%
COc1ccc(C(=O)NNC(=S)NC(=O)c2ccco2)cc1	17%	-1%	-58*	0%	2	0%
CN1C(=O)c2ccccc2Sc2ccc(NC(=O)N3CCN(c4ccc(F)cc4)CC3)cc21	x	x	x	x	1	x
Cc1[nH]c2ccccc2c(=O)c1CN1CCCCCC1	16%	0%	9	-5%	-13	-2%
CC1(C)Cc2ccccc2-c2nnc(-c3ccco3)n21	7%	1%	-52*	-1%	-6	-9%
COc1ccccc1-n1c(SCC(=O)NCC2CCCO2)nc2c([nH]c3ccccc32)c1=O (stereo unspecified)	-1%	-3%	-57*	0%	-19	-3%
CC(=O)N1CCc2cc(S(=O)(=O)N3CCOCC3)ccc21	9%	1%	15	0%	0	-5%
CCCCNCCCOc1cccc(Cl)c1	7%	1%	-80*	1%	-34	-9%
COc1ccc(COCC(O)CN2CC(C)OC(C)C2)cc1OC (stereo unspecified)	2%	2%	-154*	-1%	17	-15%
COc1ccccc1-c1sc2ccccc2c1-c1ccccc1OC	-13%	56µM*	4	-3%	-5	2%
N#Cc1c(N2CCOCC2)nc(N2CCCCC2)c2c1CCN(C1CCCCC1)C2	23µM*	-1%	47	u	-14	-5%
COc1cc(/C=c2\s/c(=C(/C#N)C(=O)N3CCCC3)n(-c3ccccc3)c2=O)ccc1O	u	-3%	0	u	2	0%
